Reference: PubChem BioAssay
A number with no mark means an inactive call. Inconclusive results are not listed. The source made the active and inactive calls.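 How the source made its calls, unless noted: active means normalized viability below 100% at a tested concentration; inactive means the rest.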

Assays:
[1] = viability loss in pontine glioma line – cell-based, SU-DIPG-XVII, MIPE5.0, CellTiter-Glo, qHTS, dose response (AID 1347060; cut-off not given, nearly all actives have AC50 up to about 26 µM;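 on AC50: cells exposed to compound for 48 hours before viability readout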); conditions: CellTiter-Glo ATP luminescence
[2] = JHH-DIPG-1 glioma cell viability, MIPE5.0 library, CellTiter-Glo luminescence, qHTS (AID 1347067; cut-off not given, nearly all actives have AC50 up to about 26 µM;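 further: cells exposed to compound for 48 hours before readout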); conditions: JHH-DIPG-1 glioma viability, CellTiter-Glo ATP luminescence
[3] = growth inhibition of DIPG cells – cell-based, MIPE5.0 library, qHTS (AID 1347068; cut-off not given, nearly all actives have IC50 up to about 30 µM;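 on IC50: cells exposed to compound for 48 hours before viability readout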); conditions: SU-DIPG-XXV viability
[4] = drug combination growth inhibition, ovarian cancer – cell-based, oncology-focused library, rucaparib conditional, profiling panel (AID 1508598); conditions: patient-derived ovarian cancer cells, CellTiter-Glo viability, 144 h, active compounds read low

In the case of `CCn1c(N)c(C(=O)NC)c(=O)c2ccc(C#CC(C)(O)COC)nc21` (stereo not drawn), the AC50 [1] is reported as 20.9 µM (active), the outcome [2] is reported as “inactive” and the outcome [3] is reported as “inactive”.

In the case of `O=C(Nc1ccnc(NC(=O)C2CC2)c1)c1c(Cl)cccc1Cl`, the AC50 [1] is reported as 9.34 µM (active), the AC50 [2] is reported as 2.63 µM (active) and the IC50 [3] is reported as 7.42 µM (active).

With `COc1cc2c3c(n(CCCN4CCOCC4)c(=O)c2cc1OC)-c1cc2c(cc1C3=O)OCO2` the AC50 [1] was 0.0417 µM (active), the AC50 [2] was 8.33 µM (active) and the outcome [3] was “inactive”.

With `CC[C@H](C)[C@@H]([C@@H](CC(=O)N1CCC[C@H]1[C@H](OC)[C@@H](C)C(=O)N[C@@H](Cc1ccccc1)c1nccs1)OC)N(C)C(=O)[C@@H](NC(=O)[C@H](C(C)C)N(C)C)C(C)C` the outcome [1] was “inactive” and the IC50 [3] was 0.00417 µM (active).

For `CC#C[C@@H](CC(=O)O)c1ccc(OCc2cccc(-c3ccc(C(F)(F)F)cc3)c2)cc1`, the outcome [1] was “inactive”, the outcome [2] was “inactive” and the outcome [3] was “inactive”.

For `CC[C@H](Nc1ncnc2nc[nH]c12)c1oc2ccccc2c(=O)c1-c1cccc(F)c1`, the outcome [1] was “inactive” and the outcome [3] was “inactive”.

In the case of `O=C(/C=C/c1ccc(Cl)cc1)N1CCC2(CC1)CN(Cc1ccc(Cl)c(Cl)c1)C(=O)O2`, the AC50 [1] is reported as 18.6 µM (active) and the outcome [3] is reported as “inactive”.

In the case of `CSc1ccc(C(=O)/C=C/c2cc(C)c(OC(C)(C)C(=O)O)c(C)c2)cc1`, the outcome [1] is reported as “inactive” and the outcome [3] is reported as “inactive”.

In the case of `COc1cccc(Nc2ncnn3ccc(CN4CC[C@@H](N)[C@H](O)C4)c23)c1`, the AC50 [1] is reported as 14.8 µM (active), the outcome [2] is reported as “inactive” and the outcome [3] is reported as “inactive”.

In the case of `Cc1onc(-c2ccc(F)cc2)c1COc1ccc(C(=O)N2CCS(=O)(=O)CC2)cn1`, the outcome [1] is reported as “inactive”, the outcome [2] is reported as “inactive” and the outcome [3] is reported as “inactive”.

With `C[C@@H](O)[C@@H](C)Oc1nc(Nc2ccc(S(=N)(=O)C3CC3)cc2)ncc1C(F)(F)F` (stereo partly drawn) the AC50 [1] was 20.9 µM (active) and the outcome [3] was “inactive”.

With `Cc1cc(CS(=O)(=O)c2ccccc2)cc(OCc2ccc(CN3CCC[C@@H]3CO)cc2)c1` the AC50 [1] was 26.3 µM (active), the outcome [2] was “inactive” and the outcome [3] was “inactive”. For the same compound, the viability ([4]; at 0.000305 µM, OCI-C5x cells, with rucaparib 10 µM, 100% = cells with rucaparib alone) was 111%, the viability ([4]; at 0.000305 µM, OCI-C5x cells, without rucaparib) was 109% and the viability ([4]; at 0.000305 µM, OCI-P5x cells, with rucaparib 20 µM, 100% = cells with rucaparib alone) was 97% (active). The viability ([4]; at 0.000305 µM, OCI-P5x cells, without rucaparib) was 106%, the viability ([4]; at 0.00122 µM, OCI-C5x cells, with rucaparib 10 µM, 100% = cells with rucaparib alone) was 113% and the viability ([4]; at 0.00122 µM, OCI-C5x cells, without rucaparib) was 120%. For the same compound, the viability ([4]; at 0.00122 µM, OCI-P5x cells, with rucaparib 20 µM, 100% = cells with rucaparib alone) was 103%, the viability ([4]; at 0.00122 µM, OCI-P5x cells, without rucaparib) was 108% and the viability ([4]; at 0.00488 µM, OCI-C5x cells, with rucaparib 10 µM, 100% = cells with rucaparib alone) was 111%. For the same compound, the viability ([4]; at 0.00488 µM, OCI-C5x cells, without rucaparib) was 127%, the viability ([4]; at 0.00488 µM, OCI-P5x cells, with rucaparib 20 µM, 100% = cells with rucaparib alone) was 99.4% (active) and the viability ([4]; at 0.00488 µM, OCI-P5x cells, without rucaparib) was 107%. The viability ([4]; at 0.0195 µM, OCI-C5x cells, with rucaparib 10 µM, 100% = cells with rucaparib alone) was 116%, the viability ([4]; at 0.0195 µM, OCI-C5x cells, without rucaparib) was 116% and the viability ([4]; at 0.0195 µM, OCI-P5x cells, with rucaparib 20 µM, 100% = cells with rucaparib alone) was 107%. It also gave a viability ([4]; at 0.0195 µM, OCI-P5x cells, without rucaparib) of 103%, a viability ([4]; at 0.0781 µM, OCI-C5x cells, with rucaparib 10 µM, 100% = cells with rucaparib alone) of 123% and a viability ([4]; at 0.0781 µM, OCI-C5x cells, without rucaparib) of 125%. For the same compound, the viability ([4]; at 0.0781 µM, OCI-P5x cells, with rucaparib 20 µM, 100% = cells with rucaparib alone) was 99.2% (active), the viability ([4]; at 0.0781 µM, OCI-P5x cells, without rucaparib) was 108% and the viability ([4]; at 0.313 µM, OCI-C5x cells, with rucaparib 10 µM, 100% = cells with rucaparib alone) was 116%. For the same compound, the viability ([4]; at 0.313 µM, OCI-C5x cells, without rucaparib) was 111%, the viability ([4]; at 0.313 µM, OCI-P5x cells, with rucaparib 20 µM, 100% = cells with rucaparib alone) was 106% and the viability ([4]; at 0.313 µM, OCI-P5x cells, without rucaparib) was 109%. The viability ([4]; at 1.25 µM, OCI-C5x cells, with rucaparib 10 µM, 100% = cells with rucaparib alone) was 117%, the viability ([4]; at 1.25 µM, OCI-C5x cells, without rucaparib) was 123% and the viability ([4]; at 1.25 µM, OCI-P5x cells, with rucaparib 20 µM, 100% = cells with rucaparib alone) was 99.2% (active). For the same compound, the viability ([4]; at 1.25 µM, OCI-P5x cells, without rucaparib) was 105%, the viability ([4]; at 5 µM, OCI-C5x cells, with rucaparib 10 µM, 100% = cells with rucaparib alone) was 127% and the viability ([4]; at 5 µM, OCI-C5x cells, without rucaparib) was 122%. The viability ([4]; at 5 µM, OCI-P5x cells, with rucaparib 20 µM, 100% = cells with rucaparib alone) was 95.9% (active) and the viability ([4]; at 5 µM, OCI-P5x cells, without rucaparib) was 99.8% (active).
